This is an account of results in PubChem BioAssay AID504833 (Johns Hopkins Ion Channel Center, 2011).

The whole screen tested about 2,500 compounds, of which about 2,200 (88%) were called active.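 The calls were made as follows: active = primary screen active, with duplicate mean activation above negative control mean plus 3 SD (cut at about 11% in these data); inactive = the rest.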 The set was probably picked from earlier hits. The list is a sample of the results.

In this experiment the target is High affinity choline transporter 1 (Homo sapiens) (UniProt Q9GZV3). Put plainly: human choline transporter potentiators – cell-based, membrane potential dye, duplicate, confirmation (AID 504833). The following applies: CHT-expressing cells, membrane potential dye fluorescence (FDSS); at 10 µM; hits give high values; % of choline EC20–EC90 response window; HEK293 expressing CHT LV-AA mutant; choline added at its EC20.
Chain of High affinity choline transporter 1 (Homo sapiens) (Q9GZV3 whole entry, looked up): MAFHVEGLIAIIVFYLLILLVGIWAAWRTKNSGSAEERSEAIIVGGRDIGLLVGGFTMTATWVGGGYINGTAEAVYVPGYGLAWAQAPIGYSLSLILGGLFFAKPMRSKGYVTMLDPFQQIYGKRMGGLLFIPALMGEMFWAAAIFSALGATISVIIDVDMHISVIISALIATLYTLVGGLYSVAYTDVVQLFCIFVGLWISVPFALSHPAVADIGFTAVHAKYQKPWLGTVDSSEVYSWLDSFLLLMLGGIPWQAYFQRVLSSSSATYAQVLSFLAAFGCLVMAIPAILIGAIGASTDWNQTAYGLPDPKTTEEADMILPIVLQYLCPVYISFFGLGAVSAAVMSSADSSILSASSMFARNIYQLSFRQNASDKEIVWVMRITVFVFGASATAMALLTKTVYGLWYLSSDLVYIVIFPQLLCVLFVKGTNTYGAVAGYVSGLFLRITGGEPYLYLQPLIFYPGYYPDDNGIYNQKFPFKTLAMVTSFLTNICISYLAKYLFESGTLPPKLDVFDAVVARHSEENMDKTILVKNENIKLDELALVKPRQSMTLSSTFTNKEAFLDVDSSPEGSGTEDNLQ
In the case of `CC[N+](CC)(CC)CCCCCCCCCC[N+](CC)(CC)CC`, the activation was 41% (active).

With `CN1CCN(c2cc(N3CCNCC3)ccc2[N+](=O)[O-])CC1`, the activation was 80.3% (active).

With `CCCCCn1c(=O)c(C(=O)Nc2c(C)n(C)n(-c3ccccc3)c2=O)c(O)c2ccccc21`, the activation was 6.79% (inactive).

In the case of `CCN1CCN(c2ccc([N+](=O)[O-])cc2C#N)CC1`, the activation was 43.4% (active).

Consider `Cc1nc2ccc(N3CCN(C)CC3)cc2nc1C`, for which the activation is 20.3% (active).

Consider `CCOc1ccc(-c2cc(C)[n+](CCN(CC)CC)c(-c3ccc(OCC)cc3)c2)cc1`, for which the activation was 34.4% (active).
